Assay outcomes (PubChem BioAssay)
CYP2C19 inh = blocks human cytochrome P450 2C19; P33261; CYP2C19 Supersomes, luciferin-H EGE luminescence, 30 min; inhibition, % at 5 µM; actives 21% (n = 96,000);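 active = CYP2C19 inhibition above a set limit at 5 µM in the primary screen, cut at about 50% in these data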;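 also: plate controls were negative control wells for no effect and 2.5 mM tranylcypromine positive control for full effect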
Target sequence (P33261 whole entry, looked up): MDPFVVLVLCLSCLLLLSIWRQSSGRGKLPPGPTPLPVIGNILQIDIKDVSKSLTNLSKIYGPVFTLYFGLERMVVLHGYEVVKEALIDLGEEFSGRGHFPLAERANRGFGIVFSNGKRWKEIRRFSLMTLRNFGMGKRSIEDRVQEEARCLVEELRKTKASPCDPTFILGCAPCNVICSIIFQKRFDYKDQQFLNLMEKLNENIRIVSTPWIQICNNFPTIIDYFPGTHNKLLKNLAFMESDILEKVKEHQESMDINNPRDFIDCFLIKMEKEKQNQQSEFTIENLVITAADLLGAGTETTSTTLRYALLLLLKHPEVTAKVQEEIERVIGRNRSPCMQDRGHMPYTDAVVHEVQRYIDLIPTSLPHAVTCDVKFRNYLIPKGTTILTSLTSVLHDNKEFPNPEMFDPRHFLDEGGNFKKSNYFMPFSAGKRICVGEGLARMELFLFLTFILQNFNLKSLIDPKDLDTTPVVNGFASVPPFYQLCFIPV
CYP2C19 activ = cytochrome P450 2C19 (human) activation. activation factor at 5 µM. 96,000 tested, under 10 active. recombinant CYP2C19, luciferin-H EGE luminescence; stronger effect = higher value; 0 = fully inhibited enzyme, 1 = untreated enzyme. P33261. AID 1025;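 active = activation factor of at least 2 at 5 µM in the primary screen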;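 also: 0 = wells with 2.5 mM tranylcypromine and 1 = vehicle-only wells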
CYP2C9 act = increases human cytochrome P450 2C9 activity. P11712. recombinant CYP2C9, luciferin-H conversion, luminescence; stronger effect = higher value; factor 1 = untreated enzyme, 0 = blocked. activation factor at 5 µM. actives 1.4% (n = 96,000);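 active = activation factor of 2 or more for CYP2C9 at a 5 µM dose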;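 also: 0 = sulfaphenazole-blocked wells and 1 = vehicle-only wells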
CYP2C9 inh = human CYP2C9 inhibition | P11712 | CYP2C9 Supersomes, luciferin-H conversion, luminescence | inhibition, % at 5 µM | actives 20% (n = 96,000);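 active = blocking of liver enzyme CYP2C9 beyond about 50% at 5 µM, limit read from the data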
Cav3 T inh = blocks human Cav3.2 T-type calcium channel; O95180; Cav3.2-expressing cells, Fluo-4 calcium fluorescence FDSS; stronger effect = lower value; B-score at 10 µM; actives 4% (n = 100,000);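 active = single-dose well whose peak fluorescence ratio is a statistical outlier from its plate by either plate-standardised score or position-corrected B-score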
* hit, by the source's call; · = no result shown. Sampled rows, rich in hits. Any-hit rate of the full collection: about 27%.

SMILES	CYP2C19 inh	CYP2C19 activ	CYP2C9 act	CYP2C9 inh	Cav3 T inh
CCOC(=O)c1c(NC(=O)C(F)(OC)C(F)(F)F)sc(C(=O)N2CCCCC2)c1C (configuration not stated)	23.7	0.8	0.2	76.3*	·
CN1CCN(C(=O)c2ccccc2NC(=O)Cc2ccccc2)CC1	5.0	0.9	1	2.7	1.04
S=C(NCc1ccco1)N1CCN(Cc2ccc(Cl)cc2Cl)CC1	22.7	0.8	0.6	41.9	-3.64*
C=CCSc1n[nH]c2nc3c(c(=O)n12)C1(CCCC1)Cc1ccccc1-3	-11.9	1.1	0.8	22.0	·
Cc1ccc2cc3cc(C(=O)NCCCN4CCc5ccccc5C4)oc3nc2c1	64.0*	0.4	0.9	13.2	0.0655
CC(C)[C@H](NC(=O)OCc1ccccc1)C(=O)OCC(=O)NC1CCCCC1	77.9*	0.2	0.2	81.0*	-1.2
CCCc1cc(=O)[nH]c(SCC(N)=O)n1	0.1	1	1	-2.6	-0.764
CC(=O)c1ccc([C@@H]2C[C@]34CN(Cc5cccc(C(F)(F)F)c5)S(=O)(=O)[C@H]3C[C@H]2O4)cc1	·	·	·	·	0.00178
COc1cc(Br)c(C(C)NC(=O)c2ccc(C)cc2)cc1OC (configuration not stated)	34.9	0.7	0.8	24.9	0.0715
CCOc1cc(C2C(C(=O)N3CCCCC3)=C(C)NC3=C2C(=O)CCC3)cc(Br)c1O (configuration not stated)	5.8	0.9	1	-1.8	-1.37
CS(=O)(=O)Nc1ccc(Br)cc1C(=O)c1ccccc1	91.8*	0.1	0.1	87.7*	-0.0472
CC(=O)Nc1ccc(NC(=O)/C(Cl)=C/c2ccccc2)cc1	10.1	0.9	1	-2.8	2.2
CN(C)CCNc1oc(-c2cccc(Cl)c2)nc1C#N	1.8	1	0.9	9.1	0.258
CCC1Oc2ccccc2N(CC(=O)NCCCN2CCCCC2CC)C1=O (configuration not stated)	-1.1	1	1	-4.7	-1.01
COC(=O)C1=NN(C(=O)c2ccc(C)cc2)C(O)(c2ccc(Cl)cc2)C1 (configuration not stated)	20.9	0.8	0.6	35.1	-3.22*
CCOC(=O)c1c(NC(=O)CSc2nnc3c(n2)[nH]c2ccccc23)sc2c1CCN(C)C2	·	·	·	·	0.822
O=C1C(CCS(=O)c2ccccc2)C(=O)N(c2ccccc2)N1c1ccccc1 (configuration not stated)	·	·	·	·	-0.261
CCc1nnc(NC(=O)Cn2c(=O)oc3ccccc32)s1	63.7*	0.4	0.3	72.7*	0.58
COc1ccc(N2CCN(C(=O)CCCC3=NS(=O)(=O)c4ccccc4N3)CC2)cc1	5.4	0.9	0.9	7.5	0.681
COc1ccccc1N(CC(=O)N/N=C/c1ccc(OCC(=O)NCc2ccco2)cc1)S(=O)(=O)c1ccc(C)cc1	88.8*	0.1	0	95.8*	0.0996
O=[N+]([O-])c1ccc(NCCCNS(=O)(=O)c2ccc(Cl)cc2)c(Cl)c1	71.9*	0.3	0.5	49.1	·
CCOC(=O)CCSc1nnc(-c2cccnc2)n1-c1ccccc1OC	54.0*	0.5	0.8	22.5	0.694
O=C1c2ccccc2NC(c2c(Cl)cccc2Cl)N1Cc1ccccc1 (configuration not stated)	-3.0	1	1	2.2	-10.5*
Cc1ccccc1NC1C=CS(=O)(=O)C1 (configuration not stated)	9.2	0.9	0.9	5.4	0.823
COc1cc(N/C=C(\C(C)=O)c2ccccc2)cc(OC)c1	72.5*	0.3	0.1	85.5*	-1.4
SMILES	CYP2C19 inh	CYP2C19 activ	CYP2C9 act	CYP2C9 inh	Cav3 T inh
COCc1nnc(NC(=O)CSc2ccccc2)s1	67.3*	0.3	0.6	39.6	-0.233
Cc1cc(C)c(S(=O)(=O)N(CC(=O)N2CCOCC2)C2CCCCC2)c(C)c1	36.6	0.6	0.3	75.0*	-0.0826
CCOC(=O)/C=c1\s/c(=C\c2c(OC)ccc3ccccc23)c(=O)n1CC(=O)NCC1CCCO1 (configuration not stated)	56.6*	0.4	0.6	40.8	-5.68*
COc1ccc(-n2c(COc3ccccc3)nnc2SCc2ccc(C#N)cc2)cc1	96.0*	0	0.1	92.6*	-2.8
CCC(=O)OC1CSc2nc3ccccc3n2C1 (configuration not stated)	39.7	0.6	0.8	17.0	-0.605
CN(CC(=O)NCCN1CCN(c2ccccc2)CC1)S(=O)(=O)c1ccc2c(c1)CCC(=O)N2	3.1	1	0.9	9.8	0.498
CN(CC(=O)Nc1ccccc1C(=O)N1CCCC1)S(=O)(=O)c1ccc(Cl)cc1	17.8	0.8	0.6	44.7	0.275
